Source: PubChem BioAssay
An excerpt weighted towards active compounds, which were near 3.4% of everything screened.
HSP90 inh: HSP90 inhibitors, primary screen, cell lysate, luminescence | Heat shock protein HSP 90 (rabbit reticulocyte lysate; luciferase refolding) | Rabbit reticulocyte lysate, luciferase refolding luminescence, 3 h | inhibition, % at 5.6 µM | actives 0.91% (n = 290,000);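 active means inhibition above the screen-wide mean plus 3 SD, computed separately per campaign, cut at about 16% in these data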;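 further: inhibitors lower the luminescence because luciferase stays unfolded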
GAA850 FXN act: FXN promoter activators, primary screen, cell-based, luciferase luminescence, HEK293 lucGAA850; HEK293 lucGAA850 FXN promoter luciferase reporter, 24 h; percent of 10 µM SAHA response; activation, % at 6 µM; actives 0.56% (n = 360,000); AID 540364, 2011;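 active means activation above the average of all compounds screened plus 3 SD, cutoff fixed separately per campaign, cut at about 7.5% in these data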
AI-2 QS mod: Vibrio harveyi AI-2 quorum sensing modulators, primary screen, JMH597 strain, luminescence/OD600 ratio | Vibrio harveyi JMH597 AI-2 luminescence/OD600 ratio, 9 h; stronger effect = lower value; strain lacks LuxN and CqsS sensors; 0 = neutral-control median | activity change, % at 7.5 µM | actives 0.4% (n = 300,000) | AID 2094, 2009; in the data active means activity change below about -75%, passing the limit was not always enough;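 further: luminescence divided by OD600 gain over 9 h not by final OD600 alone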
HSF1 inhib: HSF1 inhibitors in luciferase reporter cells, primary screen, cell-based, NIH3T3, luminescence; NIH3T3-HGL HSE-luciferase, MG132-induced, luminescence 8 h; stronger effect = lower value; AID 2098, 2009; actives 0.77% (n = 300,000); activity change, negative = inhibition, % at 7.5 µM (by protocol);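 active means more than half of replicate wells show activity change below -50%, luminescence cut by over half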;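 further: luciferase reports HSF-1 transcriptional activity via heat shock element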
SMARCA2 act: SMARCA2 (BRM) function activators, primary screen, cell-based, luminescence, high throughput. actives 1% (n = 370,000). activation, % at 9.1 µM. MG213 cells, MMTV-luciferase reporter, dexamethasone, overnight. AID 652017, 2013; in the data active means activation above about 7.8%
PG9 binder: binders of HIV-1 gp120 antibody PG9, primary screen, biochemical, TR-FRET. HIV-1 gp120 / PG9 antibody interaction. TR-FRET gp120-PG9 antibody binding. inhibition, % at 6.7 µM. actives 0.43% (n = 360,000). AID 624416, 2012; in the data active means inhibition above about 8.5%
Each line names hits and unclear results; the compound was inactive in the other large screens.

COc1ccc(CC(N)c2csc(NC(=O)Nc3ccccc3-c3ccccc3)n2)cc1 (stereo unspecified)	none (no result: HSP90 inh, AI-2 QS mod, HSF1 inhib)
O=C(Cc1ccccc1)N/N=C/c1cc(Br)cc(Br)c1O	HSP90 inh 16.2
COC(=O)C1=C(C)N(C)C(=NCc2ccc3c(c2)OCO3)NC1c1cccc(C(F)(F)F)c1 (stereo unspecified)	none (no result: HSP90 inh, GAA850 FXN act, AI-2 QS mod, HSF1 inhib)
O=C(NCc1ccccc1)C1CCCC1	HSF1 inhib -62 (no result: GAA850 FXN act, SMARCA2 act, PG9 binder)
COC(=O)[C@]12C[C@H](CC(=O)NCc3cccs3)C(=O)N(Cc3ccc(Cl)cc3Cl)C1=C[C@H](C(C)C)O[C@@H]2C1CC1	none (no result: HSP90 inh, GAA850 FXN act, AI-2 QS mod, HSF1 inhib, PG9 binder)
CC(C)(C)N(Cc1cn(Cc2ccccc2)nn1)S(=O)(=O)c1ccc(F)cc1Br	none (no result: HSP90 inh, GAA850 FXN act, AI-2 QS mod, HSF1 inhib, PG9 binder)
CCc1cc[n+](CC(=O)Nc2ccc(Cl)cc2Cl)cc1	HSF1 inhib -72
Cc1cc2[nH]c3c4ccccc4nc(C)c3c2cc1C	none (no result: HSP90 inh, AI-2 QS mod, HSF1 inhib)
CCC1CCCCN1C(=O)c1cc2c(=O)n3cccc(C)c3nc2s1 (stereo unspecified)	HSF1 inhib -64.2 (no result: AI-2 QS mod, SMARCA2 act, PG9 binder)
Fc1cccc(Cn2ccc3ccc(-c4ccc5ccn(Cc6cccc(F)c6)c5c4)cc32)c1	none (no result: HSP90 inh, GAA850 FXN act, AI-2 QS mod, HSF1 inhib, PG9 binder)
COc1cc(NC(=O)CCc2nnc3ccc(N4CCOCC4)nn23)cc(OC)c1OC	none
COc1cc(NC(=O)C2CCCN(S(=O)(=O)c3ccc4[nH]c(=O)ccc4c3)C2)cc(OC)c1 (stereo unspecified)	none
Cc1nn(Cc2ccc(F)cc2)c2sc(C(=O)Nc3nccs3)cc12	PG9 binder 15.5
O=C(Cn1nnc2ccccc21)NNC(=S)NC1CCCCC1	HSF1 inhib -65
CNC12CCc3cc(OC)c(OC)c(c31)-c1cc3c(cc1C2)OCO3 (stereo unspecified)	none (no result: HSP90 inh, GAA850 FXN act, AI-2 QS mod, HSF1 inhib)
CC(C)NC(=O)N(O)C1N(Cc2ccc3c(c2)OCO3)C(=S)SC1(C)C (stereo unspecified)	HSF1 inhib -57.7
COc1ccccc1OCC(=O)N/N=C/C=C/c1ccc([N+](=O)[O-])o1	AI-2 QS mod -94
Oc1cccc(Nc2c3ccccc3nc3ccccc23)c1	none
CCn1nc(C)c(/C=N/NC(=O)c2c[nH]c3ccccc23)c1C	HSF1 inhib -70
Cc1ccc(C)c(NC(=O)CSc2nc(C)cc(=O)[nH]2)c1	none (no result: HSP90 inh, GAA850 FXN act, AI-2 QS mod, HSF1 inhib, PG9 binder)
Cc1ccc(/C(N)=N/OC(=O)c2ccc(F)cc2)cc1	SMARCA2 act 7.8
CC(O)CCc1nc2ccc(C(=O)O)cc2[nH]1 (stereo unspecified)	none
N#Cc1c(Nc2ccccc2)[n+]([O-])c2ccc(Cl)cc2[n+]1[O-]	none (no result: HSP90 inh, AI-2 QS mod, HSF1 inhib)
COC(=O)c1ccc(-c2nc3cc(Cl)c(N)cc3s2)cc1	HSF1 inhib -57
CCOC(=O)[C@]12CCCCC/C=C\1N(Cc1ccc(OC)cc1)C(=O)[C@H]2CC(=O)NCC12CC3CC(CC(C3)C1)C2	none (no result: HSP90 inh, GAA850 FXN act, AI-2 QS mod, HSF1 inhib, PG9 binder)
Cc1c(CC(=O)O)c(=O)oc2cc(OCc3ccc(Br)cc3)ccc12	HSP90 inh 16.9
COc1ccccc1-c1cc(C(F)(F)F)nc(S(=O)(=O)CCCC(=O)NCc2ccc(F)cc2)n1	HSF1 inhib -79.8
OC(CNC1CCCCC1)CON=C1CCSc2c(Cl)cccc21 (stereo unspecified)	none (no result: HSP90 inh, AI-2 QS mod, HSF1 inhib)
COP(N)(=O)C(CC(C)C)NC(=O)OCc1ccccc1 (stereo unspecified)	none (no result: HSP90 inh, GAA850 FXN act, AI-2 QS mod, HSF1 inhib, PG9 binder)
Cc1ccc(C(=O)Nc2ccc3c(c2)C(=O)NC3=O)cc1	HSF1 inhib -56.7
Cc1cc(C)c2c(=O)n3c(nc2c1)C(C)NC(=O)c1cccnc1-3 (stereo unspecified)	none (no result: HSP90 inh, AI-2 QS mod, HSF1 inhib)
C=CCN1c2ccccc2[C@]23C[C@@H](C(=O)OC)N(C(=O)c4ccc(Br)cc4)C2=NC(C(=O)OC)=C(C(=O)OC)[C@H]13	HSF1 inhib -69.3 (no result: HSP90 inh)
C=CCNc1cccc2c1S(=O)(=O)N[C@H](CC(C)C)CO2	none (no result: HSP90 inh, GAA850 FXN act, AI-2 QS mod, HSF1 inhib)
Cc1ccc(N=Cc2ccc[nH]2)c(O)c1	HSF1 inhib -76
COc1ccc(O)c(C(=O)CC(=O)c2cccnc2)c1	SMARCA2 act 13.2 (no result: HSP90 inh, AI-2 QS mod, HSF1 inhib)
Cn1ccnc1SCC(=O)N(C1CCCCC1)C1CCCCC1	HSF1 inhib -68.3
Cc1ccc(S(=O)(=O)N2CCN(CCNC(=O)C(=O)NCc3ccccc3)CC2)cc1	HSF1 inhib -87
CC(C)(C)OC(=O)[C@H](Cc1ccccc1)NC(=O)c1ncn2c1c(=O)[nH]c1ccc(Br)cc12	none (no result: HSP90 inh, AI-2 QS mod, HSF1 inhib)
O=C(O)CCSc1nnc(-c2ccc3c(c2)OCO3)o1	HSP90 inh 16, HSF1 inhib -52
COc1ccccc1-c1cc2nc(C)c(CCC(=O)NCc3ccc(F)cc3)c(C)n2n1	none
COc1ccc(S(N)(=O)=O)cc1C(=O)OCC(=O)N1c2ccccc2NC(=O)C1(C)C	none (no result: HSP90 inh, AI-2 QS mod, HSF1 inhib)
COC(=O)[C@]12CCCCC=C1N(Cc1ccc(OC)cc1)C(=O)[C@@H]2CC(=O)NCCCN1CCCC1=O	none (no result: HSP90 inh, GAA850 FXN act, AI-2 QS mod, HSF1 inhib, PG9 binder)
COc1ccc(C(C(=O)NC2CCCCC2)N(C(=O)CCl)c2cccc(Cl)c2)cc1 (stereo unspecified)	HSF1 inhib -90.1
Cn1cc(Cl)c(C(=O)N/N=C/c2ccc3c4c(cccc24)CC3)n1	GAA850 FXN act 8.0 (no result: SMARCA2 act, PG9 binder)
O=C(/C(=C(\[O-])c1ccccc1)[n+]1ccc2ccccc2c1)c1ccc(Cl)cc1	HSF1 inhib -57
Cc1cc(-c2nnc(SCC(=O)c3ccc(Cl)cc3)o2)no1	none
N#CC1=C(N)Oc2n[nH]c(-c3cccs3)c2C1c1ccncc1 (stereo unspecified)	none
Nc1nc(NCc2ccco2)nc(NC2CCCCC2)c1[N+](=O)[O-]	HSF1 inhib -72.0
C=CCc1cccc(CNc2cnc3ccccc3c2)c1O	AI-2 QS mod -77
CCOC(=O)Cc1csc(NC(=O)Cc2cccs2)n1	none
O=C(NNC(=S)NC(=O)c1cccnc1)c1ccc(Cl)cc1	AI-2 QS mod -92.7
COC(=O)c1cc2c(c3c4cc(F)ccc4n(S(=O)(=O)c4ccc(C)cc4)c13)C(=O)N(Cc1ccccc1)C2	none (no result: HSP90 inh, GAA850 FXN act, AI-2 QS mod, HSF1 inhib)
O=C1C=CC(O)(c2cc(=O)c3c(O)cc(O)cc3o2)C=C1	HSF1 inhib -91
CCOC(=O)N1CCN(C(=O)C[C@H]2C[C@@]3(C(=O)OC)C(=C[C@H](C4CCCC4)O[C@@H]3C)N(Cc3cccc4ccccc34)C2=O)CC1	none (no result: HSP90 inh, GAA850 FXN act, AI-2 QS mod, HSF1 inhib, PG9 binder)
COc1ccc(Cl)cc1NC(=O)C[n+]1ccccc1	none
COc1ccc2cc3c(N)nn(C(=O)c4ccccc4Cl)c3nc2c1	HSF1 inhib -51
O=C(Nc1ccccc1F)c1ccc([N+](=O)[O-])s1	AI-2 QS mod -115.2
C=CCN1C(=O)[C@@H](CC(=O)NCc2ccccc2)[C@]2(C(=O)OC)CCCCC=C12	none (no result: HSP90 inh, GAA850 FXN act, AI-2 QS mod, HSF1 inhib, PG9 binder)
c1ccc2c(c1)OCC(c1csc3ncnc(N4CCOCC4)c13)O2 (stereo unspecified)	HSF1 inhib -57
Cc1ccccc1-n1c(=O)cc(N2CCc3ccccc32)[nH]c1=O	HSF1 inhib -78.9
